Pf Dd2 growth – qHTS Primary assay for Inhibitors of Plasmodium falciparum Dd2 growth in vitro; P. falciparum Dd2 growth, SYBR Green, 72 h; Potency, µM (doses to about 28.9 µM), most hits filed as inhibitors; 4.3% of 120,000 active; AID 1347417, 2020; active = well fitted inhibition curve with a large enough effect; note: nearly all actives have a fitted effect of over 65% in size
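Infected erythrocytes (Dd2, 0.3% parasitemia, 2.5% hematocrit final) are added to compound in RPMI-1640/Albumax II medium, grown 72 h at 37C in low oxygen, then lysed with saponin/Triton-X containing SYBR Green and read by fluorescence.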
Each line names hits and unclear results; the compound was inactive in the other large screens. Only a selection was taken, and hits are over-represented in it overall.

CC(C)Cc1nc2ccc(NC(=O)CC[C@H]3NC(=O)c4ccccc4NC3=O)cc2[nH]1	none
O=C(c1ccc(Cn2ccnc2)o1)N1CCC2(CC1)NCCc1c2[nH]c2ccccc12	Pf Dd2 growth 13µM
O=C(COc1ccccc1)N(Cc1cccnc1)c1nc2ccc(F)cc2s1	none
CCOc1ccc2nc(N(Cc3cccnc3)C(=O)C3CCCCC3)sc2c1	Pf Dd2 growth 2.2µM
CN1CCN(c2ncc3c(n2)CCN(Cc2ccc(Br)s2)C3)CC1	none
O=C(c1nc(-c2cccnc2)c2ccccn12)N1CCN(c2ncccn2)CC1	none
COc1ccccc1-c1nc2cc(NC(=O)c3ccccc3Cl)ccc2o1	none
Cc1cn2nc(C(=O)NCc3ccc(C(C)C)cc3)cc2c(N2CCCC2)n1	none
Cc1cn2nc(C(=O)Nc3ccc(N(C)C)cc3)cc2c(N2CCCC2)n1	Pf Dd2 growth 0.63µM
Cc1cn2nc(C(=O)NC3CCc4ccccc43)cc2c(N2CCCC2)n1 (stereo unspecified)	Pf Dd2 growth 5.6µM
CNC(=O)CN(C)Cc1cc(Cl)ccc1OCC(O)CN1CCCCCC1 (stereo unspecified)	Pf Dd2 growth 2.82µM
CCNC(=O)c1coc(COc2ccc3c(c2)C(c2cccc(F)c2)N(C(=O)C(C)C)CC3)n1 (stereo unspecified)	Pf Dd2 growth 0.71µM
CO[C@H]1[C@H](NC(=O)CN2CCOC2=O)c2ccccc2C12CCNCC2	none
O=S(=O)(NCCS(=O)(=O)N1CCN(c2cccc(Cl)c2)CC1)c1ccc(F)cc1	none
COc1ccc2nc(N(Cc3cccnc3)C(=O)C3COc4ccccc4O3)sc2c1 (stereo unspecified)	none
CCC(=O)N1CCc2cc(CNS(=O)(=O)c3c(C)cc(C)cc3C)ccc21	none
CCN(Cc1ccccc1)c1nc2c(S(=O)(=O)c3ccccc3)nnn2c2ccc(Cl)cc12	Pf Dd2 growth 6.3µM
O=C(NCc1cccc(C(F)(F)F)c1)c1ccc(N2CC3CC(C2)[C@H]2CCCC(=O)N2C3)nc1 (stereo partly specified)	none
O=C([C@H]1O[C@H](CCN2CCN(c3ccccc3)CC2)CC[C@@H]1O)N1CCOCC1	none
CCOc1ccc(C(=O)N2C[C@@H](COC)[C@H](c3ccncc3)C2)cc1	none
CCN(CC)Cc1nc(C2(O)CCN(Cc3ccccc3)CC2)cs1	none
CC(C)C(=O)N(Cc1ccccc1)S(=O)(=O)c1ccc2c(c1)oc(=O)n2C	none
Cc1ccc(-n2c(=O)c3c(cnn3C)n(CC(=O)Nc3cccc(C)c3)c2=O)cc1	none
COc1ccc(NC(=O)Cn2cc(S(=O)(=O)c3ccccc3)c(=O)c3cc4c(cc32)OCO4)cc1	none
C[C@@H](O)CNc1nccc(C2(c3ccccc3Cl)CCNCC2)n1	none
CN1CCCCCC(O)c2cc(C(=O)N3CCOCC3)ccc21 (stereo unspecified)	none
Fc1cccc(-c2cc3c(cn2)CN(Cc2ccncc2)CCN3)c1	none
O=[S+]([O-])(c1ccccc1)N1CC2(CCCN2Cc2cccnc2)Cc2ccccc21 (stereo unspecified)	Pf Dd2 growth 11.2µM
COc1ccc(NC(=O)C2CCCN(C(=O)c3cnn(-c4ccccc4)c3-n3cccc3)C2)cc1 (stereo unspecified)	none
O=C1NCCCc2[nH]c(-c3nc(-c4ccncc4)n[nH]3)nc21	none
COc1cc(F)ccc1-c1cc2c(ccn2C)c(C(=O)NCCc2cnc[nH]2)n1	none
Cc1ccccc1Cn1nc(C2CCOC2)nc1C1(C(N)=O)CC1 (stereo unspecified)	none
CC(C)OCCCNC(=O)c1ccc2c(=O)n(CCc3ccccc3)c(=O)[nH]c2c1	none
COc1ncccc1CN(Cc1cccnc1OC)C[C@H]1COCc2nc3ccc(C)cc3n21	Pf Dd2 growth 4.5µM
COCCCNC(=O)CSc1nc2cc(OC)c(OC)cc2c2nc(-c3ccccc3)nn12	none
O=C(C1CC(=O)N(c2n[nH]c3cccc(F)c23)C1)N1CCN(c2ccc(F)cc2)CC1 (stereo unspecified)	none
Cn1cc([C@@H](NC(=O)c2n[nH]c3c2CCC3)C2CC(O)C2)cn1 (stereo partly specified)	none
CCN1CCN(c2ncc3c(n2)CCN(Cc2cc(Br)cs2)C3)CC1	Pf Dd2 growth 13µM
COc1cc(=O)n2c(c1C(=O)NCc1ccc(C(F)(F)F)cc1)CCCC2	none
O=C(c1ccc2c(c1)OCO2)N1CC(c2nnc(-c3ccncc3)o2)C2(CCOCC2)C1 (stereo unspecified)	none
Cc1ccc(C(=O)N2CCc3sc(C(=O)NCc4ccc(N(C)C)cc4)cc3C2)cc1	none
COc1ccc(CN2C=C(C(=O)OCc3noc(C)n3)C(C)=NS2(=O)=O)cc1	none
O=c1c2ccccc2nc(/C=C\c2ccc(F)cc2)n1-c1ccccc1F	none
CC(C)n1cnnc1CN(C)Cc1cn(-c2ccccc2)nn1	none
COc1ccc(N2CCN(C(=O)c3cc4ccc5cccnc5c4[nH]3)CC2)cc1	none
